Source: PubChem BioAssay
The full list was thinned out, with hits kept by preference.
LmPK inh: inhibitors of Leishmania mexicana pyruvate kinase; purified LmPK, Kinase-Glo ATP luminescence, 1 h; Q27686; 0.37% of 290,000 active; Potency, µM (doses to about 57.5 µM), for the others: at the highest dose activity change, negative = inhibition, usual class: inhibitors; AID 1721; active means well fitted curve in the direction sought with a large enough effect; inconclusive means small, poorly fitted or top-dose-only effect, or another doubt; inactive means no such curve, though single readings can be large; an effect the other way counts as inactive or inconclusive; further: potency means the concentration at half of the fitted maximal effect; on the % scale 0 is the no-effect control and ±100 the full control effect
Target sequence (Q27686 whole entry, looked up): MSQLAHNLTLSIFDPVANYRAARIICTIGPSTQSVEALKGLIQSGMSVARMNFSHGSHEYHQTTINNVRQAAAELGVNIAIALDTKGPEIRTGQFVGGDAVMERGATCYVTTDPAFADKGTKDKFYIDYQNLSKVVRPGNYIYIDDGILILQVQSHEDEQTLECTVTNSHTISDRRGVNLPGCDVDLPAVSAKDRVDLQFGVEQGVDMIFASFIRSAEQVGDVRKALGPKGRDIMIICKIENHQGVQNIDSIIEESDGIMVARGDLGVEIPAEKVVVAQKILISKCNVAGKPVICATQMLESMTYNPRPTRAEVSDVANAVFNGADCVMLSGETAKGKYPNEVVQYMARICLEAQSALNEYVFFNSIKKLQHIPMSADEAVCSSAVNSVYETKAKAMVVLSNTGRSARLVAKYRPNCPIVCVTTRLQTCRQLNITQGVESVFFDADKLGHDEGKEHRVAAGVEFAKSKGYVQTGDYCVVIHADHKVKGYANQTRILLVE
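Kinase-Glo luminescence read after 1 h RT reaction of 0.1 nM LmPK with 0.5 mM PEP and 0.1 mM ADP. Activity scaled between uninhibited and enzyme-free controls.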
Shiga inhibitor: blocks Shiga toxin action in Vero cells. Vero cells, Shiga toxin protein synthesis inhibition reporter. inhibition, % at 38.7 µM. 9.2% of 290,000 active. AID 2315; in the data active means inhibition mostly above about 28%, no sharp cut-off; inactive means mostly below about 43%; further: 0% is about no effect
SARS PLpro yeast: inhibitors of SARS-CoV papain-like protease in yeast; S. cerevisiae expressing SARS-CoV PLpro, growth rescue; Potency, µM (series often up to 32.9 µM), for inactives: at the highest dose activity, positive = growth rescue, usual class: activators; 0.19% of 330,000 active; further: potency means the concentration at half of the fitted maximal effect; 0% is about no effect; nearly all actives have a fitted effect of over 55% in size
Tb PYK inh: T. brucei pyruvate kinase inhibition; Q57TT1; TbPYK enzyme, Kinase-Glo Plus ATP luminescence, 45 min; Potency, µM (series often up to 76.8 µM), without a hit: at the highest dose activity, negative = inhibition, usual class: inhibitors; 0.12% of 410,000 active; AID 624173; active means well fitted curve in the direction sought with a large enough effect; inconclusive means small, poorly fitted or top-dose-only effect, or another doubt; inactive means no such curve, though single readings can be large; an effect the other way counts as inactive or inconclusive; further: potency means the concentration at half of the fitted maximal effect; on the % scale 0 is the no-effect control and ±100 the full control effect; nearly all actives have a fitted effect of over 50% in size
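Luminescent Kinase-Glo Plus end-point after 45 min room-temperature reaction of T. brucei pyruvate kinase started with 130 uM ADP (final). Buffer TEA 50 mM pH 7.2 with KCl, MgCl2, BSA, Tween-20; titration-based qHTS with fitted concentration-effect curves.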
NS1 inh: influenza NS1 inhibition; Potency, µM (doses to about 46.1 µM), for the others: at the highest dose activity, positive = more growth; 0.4% of 270,000 active; further: potency means the concentration at half of the fitted maximal effect; actives are rising curves; nearly all actives have a fitted effect of over 50% in size
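Recovery from NS1-induced slow growth read by OD600 in budding yeast switched to galactose assay medium (pH 6.0, -URA) at 1:100 dilution. Compound 23 nl per well; the matching strain lacking NS1 serves as control.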
CHX counter: counter-screen for Shiga toxin inhibitors: cycloheximide protein synthesis inhibition; max response, %; cell reporter, cycloheximide protein synthesis inhibition counterscreen; 12% of 300,000 active; AID 2314; in the data active means max response mostly above about 13%, no sharp cut-off; inactive means mostly below about 14%; further: read at 38.3 µM for the half of the compounds with a filed dose; 0% is about no effect
Active calls of the source: *; i = inactive; ? = inconclusive; / = not tested or not shown. Unless noted, the call rests on the fitted dose curve.

SMILES | LmPK inh | Shiga inhibitor | SARS PLpro yeast | Tb PYK inh | NS1 inh | CHX counter
Cc1cc(-c2ccc(N3CCOCC3)cc2)nc2ccccc12 | -4% | 28* | 18% | -11% | 6% | 30*
Cc1cc(-c2ccccc2)nc(-c2ccccc2)c1C | 7.1µM* | 31 | -5% | 8% | -43% | 26*
CSc1ncccc1C(=O)Nc1ccc(OC(F)(F)F)cc1 | 6% | 15 | -2% | -14% | / | 13*
O=C(NC1=NCCS1)c1sc2ccccc2c1Cl | -11% | 93* | -26% | -5% | -5% | 47*
CC(C)(C)NC(=O)[C@H]1CC[C@H]2[C@@H]3CC=C4C=C(C(=O)O)CC[C@@]4(C)[C@H]3CC[C@]12C | / | / | / | 0% | / | /
COc1cccc(NC(=O)c2sc3nc(C)c(C(=O)Nc4ccc(C)cc4C)c(-c4ccc(C)o4)c3c2N)c1 | / | / | / | -4% | / | /
COc1cc(NC(=O)NS(=O)(=O)c2ccc(C)cc2)cc(OC)c1 | 8% | 12 | 9% | -3% | 1µM* | -2
O=C(CSc1nc2ccccc2c(=O)n1-c1ccc(F)cc1)Nc1ccc(N2CCOCC2)cc1 | 0% | -6 | 10% | 2% | 8% | -2
Cc1ccc(C(=O)CSc2nnc(-c3ccco3)n2C)cc1 | -1% | 52* | 1% | -26% | -6% | 35*
O=C(Nc1ccc(-c2n[nH]c(=S)o2)cc1)c1ccccc1Cl | -14% | 10 | 0% | ? | -15% | 1
CC(C)(C)c1ccc(OCCC(=O)NNC(=O)c2ccncc2)cc1 | / | / | -12% | -8% | / | /
CCCCCCOC(=O)Sc1nc2ccccc2o1 | 3% | 43* | -36% | / | -211% | 29*
Cc1ccc(C)c(N2CCN(S(=O)(=O)c3ccc(-c4cnc(C5CC5)o4)cc3)CC2)c1 | / | / | / | -5% | / | /
O=C(CCc1nc2ccccc2s1)N1CCN(S(=O)(=O)c2cccs2)CC1 | 4% | 39 | -3% | 1% | -8% | 12
COc1ccc(CNc2ncnc3c2nc2n3CCCC2)cc1 | / | / | / | 1% | / | /
COc1ccc(-c2csc(-c3cccs3)n2)c(OC)c1 | -9% | 70* | -8% | 1% | / | 34*
O=C(c1cnn(C(=O)c2ccco2)c1)c1cc(Cl)cc(Cl)c1O | / | / | -3% | 5% | / | /
Nc1nc(CSc2nc3ccccc3s2)nc(N2CCOCC2)n1 | 0% | 36 | 0% | 20% | -2% | 15*
COc1ccc(OCC2CCCN(Cc3nc(CC4CC4)no3)C2)cc1 (centres undefined) | -18% | 24 | -1% | 1% | -10% | 19*
CCCOc1ccc(CSc2ncn[nH]2)cc1 | -2% | 68* | -4% | ? | -11% | 30*
C[C@H]1CCC(=O)N(CCSc2ccc(Br)cc2)CC1 | / | / | 4% | -3% | / | /
Cc1cnc(NC(=O)c2ccncc2)s1 | -9% | 36* | 0% | -4% | / | 17*
CN1C(=O)/C(=C/C=C2\SCCN2C)N(C)C1=S | -12% | 121* | 1% | -17% | / | 49*
COc1ccc(C2N=C(N)Nc3nc4ccccc4n32)cc1 (centres undefined) | / | / | / | 4% | / | /
NC(=O)c1ccc(NCc2ccco2)c([N+](=O)[O-])c1 | 1% | 15 | 4% | -3% | 8% | 17*
SMILES | LmPK inh | Shiga inhibitor | SARS PLpro yeast | Tb PYK inh | NS1 inh | CHX counter
CCc1nc2ccc(C(=O)N3CCCCC3)cn2c1N(CCC(C)C)CCN(C)C | / | / | / | -1% | / | /
Oc1[nH]c2ccccc2c1C1=NCCCC1 | -3% | -10 | 5% | -3% | -50% | -6
O=C(CSc1ccc(-c2cccs2)nn1)Nc1ccccc1 | 1% | 49 | 1% | 0% | / | 14
Cc1cc(-c2n[nH]c(=S)n2/N=C/c2c[nH]c3ccccc23)n[nH]1 | ? | -7 | 1% | 2.8µM* | -1% | -2
CC(=O)Nc1cccc(NC(=O)Nc2ccc(F)cc2F)c1 | 1% | 31 | 3% | 9% | / | 10
CC(NC(=O)c1ccc([N+](=O)[O-])cc1Cl)C1CC2CCC1C2 (centres undefined) | -6% | 43 | -2% | 2% | 1% | 14*
FC(F)(F)Oc1ccccc1-c1nnc(-c2cccc(C(F)(F)F)c2)o1 | 0% | -7 | 2% | -1% | 0% | -2
Cc1nc2cc3ccccc3cc2s1 | / | / | / | 2% | / | /
CSc1ncccc1C(=O)OCc1ccccc1Cl | -7% | 60 | -9% | 5% | / | 41*
COc1ccc2cc(C(=O)C3CCCN(C(=O)C4=NN(C)C(=O)CC4)C3)ccc2c1 (centres undefined) | -1% | 3 | 2% | -2% | -4% | 20*
O=C(N/N=C/c1ccco1)c1cnccn1 | -1% | 9 | -5% | -7% | 3% | -1
CN(C(=O)COC(=O)C1CCN(S(=O)(=O)c2c(Cl)cccc2Cl)CC1)C1CCS(=O)(=O)C1 (centres undefined) | / | / | 3% | -20% | / | /
O=C(NC(=S)Nc1ccc2oc(=O)ccc2c1)c1ccccc1F | 1% | -14 | 0% | -1% | -3% | 25*
CSC[C@H]1CN(Cc2ccccc2)C(=O)[C@@H]1CC(=O)Nc1ccc(Br)cc1 | / | / | / | 1% | / | /
CC(NC(=O)CNC(=O)c1ccc2c(c1)OCO2)c1ccc(S(N)(=O)=O)cc1 (centres undefined) | / | / | -1% | 7% | / | /
COCCNC(=O)C1(S(=O)(=O)c2ccccc2)CC=CC1 | -2% | 25 | 2% | -10% | -5% | 13*
O=C(Nc1cccc2ccccc12)OCc1ccccc1 | / | / | / | -1% | / | /
O=C(NNC(=O)c1ccc(-n2cncn2)c([N+](=O)[O-])c1)c1ccc(Cl)cc1 | / | / | 2% | -3% | / | /
CN(CCN1CCOCC1)C(=O)C1CCC(=O)N(Cc2ccc(Cl)cc2)C1 (centres undefined) | / | / | / | -10% | / | /
O=C(c1cccc(C(F)(F)F)c1)C1CCCN(C(=O)Cn2cncn2)C1 (centres undefined) | 6% | 4 | 3% | 0% | 10% | 13*
COc1ccc2cc3cc(C(=O)NC4CC4)sc3nc2c1 | 2% | 57* | 0% | -4% | -20% | 48*
CS(=O)(=O)N(CC(=O)Nc1ccc(CC#N)cc1)c1ccc(C23CC4CC(CC(C4)C2)C3)cc1 | 0% | 77* | -7% | -7% | -10% | 22*
CC(C)CCSc1nc2ccccc2[nH]1 | -27% | 102* | -13% | 3% | / | 52*
COc1ccc(-c2cc(-c3ccc(OC)cc3)nc(-c3ccc4c(c3)NC(=O)CO4)c2)cc1 | 13% | 15 | -2% | -9% | 16% | 2
CCOC(=O)Cc1csc(NC(=O)c2cc(C)on2)n1 | / | / | / | 9% | / | /
